Data: PubChem BioAssay AID624405 (Broad Institute, 2012)
Out of some 1,900 compounds screened, about 250 (13%) were called active. Not shown: some 4% with an inconclusive outcome.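 How the source made its calls: active means fitted curve reaches 40% rescue activity at or below the top valid dose, in every test run; inconclusive means test runs disagree, some active and some inactive; inactive means every run misses the threshold or moves the wrong way.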 These entries were drawn from the full list. Measured potencies and affinities stand elsewhere.

Assay: suppressors of statin myotoxicity in myotubes, dose response, cell-based, C2C12 myotubes, ATP luminescence, cherry pick (AID 624405);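 further: myotubes are challenged with simvastatin at 10 µM to lower ATP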
Details: C2C12 myotubes + simvastatin, 48 h, scaled: DMSO wells 0, geranylgeraniol wells 100; series mostly up to 19.5 µM

Row | SMILES | outcome
1 | COc1ccc(C(=O)N2C[C@H]3[C@@H](c4ccccc42)[C@H](CO)N3Cc2ccccc2)cc1 | inactive
2 | C[C@H]1CN([C@@H](C)CO)C(=O)c2cccc(NC(=O)Nc3ccc(C(F)(F)F)cc3)c2O[C@@H]1CN(C)S(=O)(=O)c1ccc(Cl)cc1 | inactive
3 | C[C@H]1CCCCO[C@H](CN(C)C(=O)Nc2cccc3ccccc23)[C@@H](C)CN([C@@H](C)CO)C(=O)c2cc(NC(=O)Nc3ccc4c(c3)OCO4)ccc2O1 | inactive
4 | COc1ccc(S(=O)(=O)N2CCN(c3ccc4nnc(-c5ccccc5)n4n3)CC2)cc1 | inactive
5 | COc1ccc(-c2nc(CC(=O)O)cs2)cc1 | inactive
6 | COc1ccc(-c2noc(CCCOc3ccc(Cl)cc3Cl)n2)cc1 | inactive
7 | COc1ccc2sc(-c3ccccc3OC)c(-c3ccc(O)cc3)c2c1 | inactive
8 | C[C@@H]1CCCCO[C@@H](CN(C)S(=O)(=O)c2ccc(F)cc2)[C@@H](C)CN([C@H](C)CO)C(=O)c2cc(NC(=O)Nc3cccc4ccccc34)ccc2O1 | inactive
9 | C[C@@H]1CCCCO[C@H](CN(C)S(=O)(=O)c2cccs2)[C@H](C)CN([C@H](C)CO)C(=O)c2cc(NC(=O)Nc3ccc(F)cc3)ccc2O1 | inactive
10 | C[C@H]1CN([C@@H](C)CO)C(=O)c2cccc(NC(=O)Nc3ccc(F)cc3)c2O[C@@H]1CN(C)CC1CCCCC1 | inactive
11 | C[C@H]1CN([C@@H](C)CO)C(=O)c2cccc(NC(=O)Nc3ccc4c(c3)OCO4)c2O[C@@H]1CN(C)CC1CCCCC1 | inactive
12 | CC(=O)c1cc(C#N)c(Oc2ccc(Cl)cc2Cl)nc1C | inactive
13 | CC(=O)C1=C(O)C(=O)N(c2ccc(S(N)(=O)=O)cc2)C1c1ccccc1F (stereo unspecified) | inactive
14 | C[C@@H]1CN([C@H](C)CO)C(=O)c2cc(C3=CCCCC3)cnc2O[C@@H]1CN(C)C(=O)Nc1ccc(F)cc1 | inactive
15 | Cc1noc(C)c1NC(=O)Nc1ccc2c(c1)C(=O)N([C@@H](C)CO)C[C@@H](C)[C@@H](CN(C)C(=O)Nc1cccc3ccccc13)O2 | inactive
16 | CC(O)CNc1nc2ccccc2n1-c1ncnc2sc3c(c12)CCC3 (stereo unspecified) | inactive
17 | Oc1[nH]c2ccccc2c1C=NCC1CCCO1 (stereo unspecified) | inactive
18 | CCOC(=O)C1=NN(C(=O)Cc2ccccc2)C(O)(c2ccc(Cl)cc2)C1 (stereo unspecified) | inactive
19 | C[C@@H]1CN([C@@H](C)CO)C(=O)Cc2cc(NC(=O)Nc3cccc4ccccc34)ccc2O[C@@H]1CN(C)Cc1ccc(C(=O)Nc2ccccc2N)cc1 | inactive
20 | C[C@@H]1CN([C@H](C)CO)C(=O)Cc2cc(NC(=O)Nc3cccc4ccccc34)ccc2O[C@H]1CN(C)Cc1ccc(C(=O)Nc2ccccc2N)cc1 | inactive
21 | C[C@@H]1CN([C@H](C)CO)C(=O)Cc2cc(NC(=O)Nc3cccc4ccccc34)ccc2O[C@@H]1CN(C)Cc1ccc(C(=O)Nc2ccccc2N)cc1 | inactive

Row | SMILES | outcome
22 | C[C@H]1CN([C@@H](C)CO)C(=O)Cc2cc(NC(=O)Nc3cccc4ccccc34)ccc2O[C@@H]1CN(C)Cc1ccc(C(=O)Nc2ccccc2N)cc1 | inactive
23 | CCN(CC)C(=O)c1scc2c1OCCO2 | inactive
24 | CC1CC(c2ccccc2)n2nc(N3C(=O)c4ccccc4C3=O)nc2N1 (stereo unspecified) | inactive
25 | Cc1nnc(SCC(=O)NCc2ccccc2)n1-c1ccccc1 | inactive
26 | c1ccc(CSc2nnc(-c3ccccn3)n2-c2ccccc2)cc1 | inactive
27 | COc1ccc(CN(C)C[C@@H]2Oc3ccc(NC(=O)Cc4ccccc4)cc3CC(=O)N([C@H](C)CO)C[C@H]2C)cc1 | inactive
28 | CC(=O)Nc1cccc(Nc2nc(-c3ccccc3F)nc3ccccc23)c1 | inactive
29 | CCCC(=O)NC(=S)Nc1cccc(C(C)=O)c1 | inactive
30 | CCN(C(=O)COC(=O)c1cnc(C)cn1)C1CCCCC1 | inactive
31 | Cc1cc(C)c2c(c1)/C(=N/NS(=O)(=O)c1ccccc1)CCC2 | inactive
32 | Cc1ccccc1N(CC(=O)NC1CCCC1)C(=O)CS(=O)CC(=O)Nc1ccc2c(c1)OCO2 (stereo unspecified) | inactive
33 | CC(C)C(=O)Nc1cc(S(=O)(=O)N2CCOCC2)ccc1N1CCCCC1 | inactive
34 | CC1CCN(S(=O)(=O)c2ccc3ccccc3c2)CC1 | inactive
35 | OCCNCc1cccc(-c2ccccc2)c1O | inactive
36 | O=C(CN(c1ccc(F)cc1)S(=O)(=O)c1ccccc1)NCc1ccco1 | inactive
37 | CC(C)Oc1ccc(C(=O)NCc2ccco2)cc1 | inactive
38 | O=C(c1ccco1)N1CCN(C(=O)c2cc3sccc3n2Cc2ccccc2)CC1 | inactive
39 | O=C(NCc1ccco1)C1CCN(C(=O)c2cc3sccc3n2Cc2ccc(F)cc2)CC1 | inactive
40 | CCN1CCN(c2ccc(NC(=O)Cc3ccccc3)cc2)CC1 | inactive
41 | O=S(=O)(c1cccc2nsnc12)N1CCOCC1 | inactive
42 | COc1ccc(NC(=O)Nc2ccc3c(c2)C(=O)N([C@H](C)CO)C[C@@H](C)[C@@H](CN(C)Cc2ccc(C(F)(F)F)cc2)OCCCC[C@@H](C)O3)cc1 | inactive

Row | SMILES | outcome
43 | CCC(C)(NC(=O)CNC(C)=O)C(=O)NC1CCCCC1 (stereo unspecified) | inactive
44 | COc1ccc(C#Cc2cnc3c(c2)C(=O)N([C@@H](C)CO)C[C@@H](C)[C@H](CN(C)C(=O)Nc2cccc(OC)c2)O3)cc1 | inactive
45 | CCOCCn1c(COc2ccccc2)nc2ccccc21 | inactive
46 | CCOC(=O)c1ccc2c(c1)nc(COc1ccc(OC)cc1)n2CC | inactive
47 | O=C(CCCCCn1c(=O)[nH]c2ccsc2c1=O)NCc1ccc(F)cc1 | inactive
48 | CCc1ccc(NC(=O)c2cc(-c3cccs3)on2)cc1 | inactive
49 | CCOC(=O)/C=C(\C)Nc1cc(C)nn1-c1ccccc1 | inactive
50 | C[C@@H]1CN([C@H](C)CO)C(=O)c2cc(NC(=O)Cc3cn(C)c4ccccc34)ccc2O[C@H]1CN(C)S(=O)(=O)c1cccs1 | inactive
51 | O=C(NCc1ccco1)C(c1ccc(F)cc1)N(Cc1cccnc1)C(=O)Cn1nnc2ccccc21 (stereo unspecified) | inactive
52 | C[C@@H]1CN([C@H](C)CO)C(=O)Cc2cc(NC(=O)CCCCCC(=O)Nc3ccccc3N)ccc2O[C@H]1CN(C)Cc1ccc(C(F)(F)F)cc1 | inactive
53 | C[C@@H]1CN([C@H](C)CO)C(=O)Cc2cc(NC(=O)CCCCCC(=O)Nc3ccccc3N)ccc2O[C@@H]1CN(C)Cc1ccc(C(F)(F)F)cc1 | inactive
54 | C[C@@H]1CN([C@@H](C)CO)C(=O)Cc2cc(NC(=O)CCCCCC(=O)Nc3ccccc3N)ccc2O[C@@H]1CN(C)Cc1ccc(C(F)(F)F)cc1 | inactive
55 | C[C@@H]1CN([C@@H](C)CO)C(=O)Cc2cc(NC(=O)CCCCCC(=O)Nc3ccccc3N)ccc2O[C@H]1CN(C)Cc1ccc(C(F)(F)F)cc1 | inactive
56 | Cc1cc(C)c2c(CN3CCN(Cc4ccc5c(c4)OCO5)CC3)cc(=O)oc2c1 | inactive
57 | C[C@H](CO)N1C[C@H](C)[C@@H](CN(C)Cc2ccc(C(F)(F)F)cc2)Oc2ccc(NS(=O)(=O)c3ccc(Cl)cc3)cc2CC1=O | inactive
58 | C[C@@H]1CCCCO[C@@H](CN(C)Cc2ccc(C(F)(F)F)cc2)[C@H](C)CN([C@@H](C)CO)C(=O)c2cc(NS(=O)(=O)c3cccs3)ccc2O1 | inactive
59 | Cc1ccc(-c2cnc3c(c2)C(=O)N([C@H](C)CO)C[C@H](C)[C@@H](CN(C)C(=O)Cc2ccccc2)O3)cc1 | inactive
60 | CCC(C)(C)NC(=O)CN(C(=O)CNS(=O)(=O)c1ccccc1)c1ccccc1 | inactive
61 | COc1ccc(CN2[C@@H](CO)[C@@H]3c4ccccc4N(C(=O)c4ccccc4)C[C@@H]32)cc1 | inactive
62 | CC(C)CC(c1nnnn1C1CCCC1)N1CCN(c2ccccc2F)CC1 (stereo unspecified) | inactive
63 | Fc1ccc(C(c2nnnn2C2CCCC2)N2CCN(Cc3ccccc3)CC2)cc1 (stereo unspecified) | inactive

Row | SMILES | outcome
64 | Cc1ccc(NS(=O)(=O)c2ccc(C)c(C(=O)N3CCN(C)CC3)c2)cc1 | inactive
65 | Cc1ccc(-n2c(=O)cc(N3CCN(C(=O)c4ccco4)CC3)[nH]c2=O)cc1 | inactive
66 | COc1ccc(Oc2coc3c(CN(C)C)c(O)ccc3c2=O)cc1 | inactive
67 | O=C(Nc1ccc(N2CCN(C(=O)c3ccccc3)CC2)c(Cl)c1)c1ccco1 | inactive
68 | Cc1cc(N2CCN(c3nnnn3-c3ccccc3)CC2)n2ncnc2n1 | inactive
69 | C=CCSc1nnc(CSc2nc3sc4c(c3c(=O)[nH]2)CCCC4)n1-c1ccccc1 | inactive
70 | C[C@@H]1CN([C@@H](C)CO)C(=O)c2cc(C#CC3CCCCC3)cnc2O[C@H]1CN(C)C(=O)C1CCCCC1 | inactive
71 | COc1cc2c(cc1OC)C(c1cc(OC)c(OC)c(OC)c1)NCC2 (stereo unspecified) | inactive
72 | C[C@@H]1CCCCO[C@H](CN(C)C(=O)Nc2cccc3ccccc23)[C@@H](C)CN([C@H](C)CO)C(=O)c2cc(NS(=O)(=O)c3ccc(Cl)cc3)ccc2O1 | inactive
73 | CCN(CC)C(=O)c1sc(N)c(C#N)c1C | inactive
74 | COc1ccc(CN(C)C[C@H]2OCCCC[C@H](C)Oc3ccc(NC(=O)NC(C)C)cc3C(=O)N([C@@H](C)CO)C[C@H]2C)cc1 | inactive
75 | CS(=O)(=O)N1CCN(c2cccc(Cl)n2)CC1 | inactive
76 | O=C(c1ccccc1CCc1ccccc1)N1CCOCC1 | inactive
77 | C[C@@H]1CCCCO[C@H](CN(C)S(=O)(=O)c2ccc(F)cc2)[C@H](C)CN([C@@H](C)CO)C(=O)c2cc(NC(=O)Cc3ccccc3)ccc2O1 | inactive
78 | Cc1ccccc1C(=O)NCc1nnc(SCC(=O)N2CCN(c3ccccc3)CC2)n1C | inactive
79 | C[C@@H]1CN([C@H](C)CO)C(=O)c2cccc(NC(=O)c3ccc(-c4nccs4)cc3)c2O[C@@H]1CN(C)C(=O)Nc1cccc2ccccc12 | inactive
80 | C[C@H]1CN([C@@H](C)CO)C(=O)Cc2cc(NC(=O)Nc3ccc4c(c3)OCO4)ccc2O[C@@H]1CN(C)Cc1ccc(-c2ccccc2)cc1 | inactive
81 | C[C@H](CO)N1C[C@H](C)[C@@H](CN(C)Cc2ccc(-c3ccccc3)cc2)Oc2ccc(NC(=O)Nc3ccc4c(c3)OCO4)cc2CC1=O | inactive
